Measured values as given in PubChem BioAssay (NCI).
This is part of a sample that, as a whole, favours compounds with a hit. Of some 83,000 tested, about 20% had one in any assay.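 Step 1: grow cells in 96-well plates. Step 2: add test compound at a single concentration. Step 3: incubate 48 h. Step 4: record percent growth.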 Unmarked numbers belong to inactive results. Active and inactive are the calls of the source. The calls were made as follows: active = growth percent below 10; inactive = the rest.

How the values were obtained:
Assay in all cases: NCI-60 one-dose screen, 48 h (100 = growth as untreated, 0 = no growth, -100 = all killed)
K-562 leukemia = details: 10 µM unless noted
MALME-3M melanoma = details: 10 µM unless noted
MDA-MB-231 breast = details: 10 µM unless noted
RXF 393 renal = details: 10 µM unless noted
SF-268 CNS = details: 10 µM unless noted
SF-295 CNS = details: 10 µM unless noted
SF-539 CNS = details: 10 µM unless noted
UACC-257 melanoma = details: 10 µM unless noted
M14 melanoma = details: 10 µM unless noted
HCT-15 colon = details: 10 µM unless noted
HT29 colon = details: 10 µM unless noted
SNB-75 CNS = details: 10 µM unless noted
SNB-19 CNS = details: 10 µM unless noted
U251 CNS = details: 10 µM unless noted
PC-3 prostate = details: 10 µM unless noted
SK-MEL-5 melanoma = details: 10 µM unless noted
UACC-62 melanoma = details: 10 µM unless noted
LOX IMVI melanoma = details: 10 µM unless noted
SK-MEL-28 melanoma = details: 10 µM
SK-MEL-2 melanoma = details: 10 µM unless noted

Compound	growth (K-562 leukemia)	growth (MALME-3M melanoma)	growth (MDA-MB-231 breast)	growth (RXF 393 renal)	growth (SF-268 CNS)	growth (SF-295 CNS)	growth (SF-539 CNS)	growth (UACC-257 melanoma)	growth (M14 melanoma)	growth (HCT-15 colon)	growth (HT29 colon)	growth (SNB-75 CNS)	growth (SNB-19 CNS)	growth (U251 CNS)	growth (PC-3 prostate)	growth (SK-MEL-5 melanoma)	growth (UACC-62 melanoma)	growth (LOX IMVI melanoma)	growth (SK-MEL-28 melanoma)	growth (SK-MEL-2 melanoma)
O=c1c2cccc(F)c2sc2c(N3CCNCC3)nc3ccccc3c12	-42.1% (active)	53.5%	34.6%	42.4%	41.4%	74.6%	48.9%	8.99% (active)	-27.4% (active)	5.87% (active)	-45.4% (active)	35.3%	46.5%	10.3%	39.8%	56.2%	54%	19.9%	69.1%	95%
O=C(/C=C/c1ccccc1)c1ccc(Nc2nc(NCCO)nc(Nc3ccc(Cl)cc3)n2)cc1	36.1%	98.7%	71.4%	73.2%	73.8%	96.1%	73%	94.7%	99.9%	8.55% (active)	30.2%	69.2%	79.6%	23%	77.8%	80.2%	78.7%	30.6%	88.2%	95.4%
O=C(/C=C/c1ccc(F)cc1)c1ccc(Nc2nc(NCCO)nc(Nc3ccc(Cl)cc3)n2)cc1	45.4%	96.6%	71.9%	51.2%	71.9%	91%	74.4%	99.5%	83.3%	26.7%	22.4%	81.4%	93.4%	27%	68%	75.4%	74.5%	37.3%	86.9%	103%
CCN1C(=O)N(CC)C2C1NN=c1s/c(=C3\C(=O)N(C(C)C)c4ccccc43)c(=O)n12 (stereo not given)	7.46% (active)	64.6%	11.3%	35.5%	25.2%	5.01% (active)	-13.2% (active)	57.1%	18.9%	12.4%	2.15% (active)	41.2%	31.3%	20.6%	25.8%	2.79% (active)	16.9%	20.7%	57.4%	23.8%
CCOC(=O)C1=C(C)N=c2s/c(=C\c3cc(Cl)ccc3O)c(=O)n2C1c1ccc(OC)cc1 (stereo not given)	73.8%	109%	95.1%	80.9%	107%	111%	118%	101%	88.4%	98.6%	72.9%	89%	99%	85.4%	85.2%	88.5%	94%	95.2%	106%	94.6%
COC(=O)c1cc2c(n1Cc1ccccc1)-c1oncc1CCC2	17.8%	49.5%	64.2%	73.7%	86.8%	74.7%	69.1%	76.2%	57.5%	40.9%	30.9%	67.2%	81.8%	68.6%	77.4%	58.6%	49.7%	67.8%	62.5%	47.7%
CCOC(=O)C1(Cc2ccccc2)CCN(Cc2cccc(OC)c2O)CC1	8.73% (active)	12%	22.1%	-13.9% (active)	5.65% (active)	-22.2% (active)	5.93% (active)	-4.96% (active)	2.78% (active)	24%	22.2%	37.7%	14.9%	3.94% (active)	25%	-33.4% (active)	-7.92% (active)	5.51% (active)	38%	9.33% (active)
COC(=O)/C(CCC=C(C)C)=C1\[C@@H](OC(C)=O)C[C@@]2(C)[C@H]1CC(=O)N[C@H]1[C@@]3(C)CCNC(=O)[C@@H](C)[C@@H]3CC[C@@]12C	101%	101%	102%	112%	101%	101%	103%	104%	98.5%	106%	102%	96.2%	98.6%	102%	97.8%	95.4%	96.3%	97.9%	106%	106%
COc1cc2nc(NC3CCCC3)nc(NC3CCN(C(C)C)CC3)c2cc1OC	-4.9% (active)	76.4%	24.8%	18%	88.7%	96.5%	59.6%	79.9%	-80.4% (active)	79.2%	17.3%	61.2%	88%	45%	71.1%	67.6%	94.6%	84.4%	87.1%	101%
CCOC(=O)C1=CN(C)C=C(C(=O)OCC)C1c1cc(Br)c(OCC)c(OC)c1	-20.4% (active)	-1.58% (active)	36.8%	49.9%	73.3%	-47.3% (active)	58.9%	-50% (active)	-37.3% (active)	14.7%	7.46% (active)	43.5%	64.8%	34.8%	45.2%	36.1%	-48% (active)	18.3%	18.8%	72.3%
O=C(/C=C/c1ccc(Cl)cc1)c1ccc(Nc2nc(NCCO)nc(N3CCOCC3)n2)cc1	44.5%	99.5%	84.3%	71.3%	82%	94.5%	90.4%	101%	105%	44.8%	42.2%	64.6%	91.9%	46.1%	77.1%	79.4%	69%	68%	94.7%	109%
CCCCC1COc2cccc3c2N1C=C/C3=C\C(=O)N(C)c1ccccc1 (stereo not given)	26.2%	59.9%	62.9%	89.6%	70.4%	52.2%	84%	53%	65.1%	86.3%	49.7%	72.1%	52.3%	33.9%	51.2%	13.4%	36%	51.2%	75%	71.1%
c1ccc(-c2ccc(-c3nc4ccccc4[nH]3)cc2)cc1	7.32% (active)	92.4%	64.3%	92.1%	77.8%	101%	99%	98%	93.8%	78.5%	52.9%	55.4%	106%	90.6%	76.8%	100%	103%	84.1%	93.2%	101%
COc1ccc(Cn2c(Br)c3c(c2Br)-c2nc(NC(=O)c4ccc(OC)cc4)sc2CC3)cc1	79.2%	4.4% (active)	52.6%	57%	72%	57.7%	52.1%	78.5%	80.4%	92.8%	84.8%	48.2%	80.1%	67.8%	71.5%	62.1%	63.5%	80.3%	81.8%	83.8%
Cc1ccc(C2CC(c3ccc(Nc4nc(NCCO)nc(Nc5ccc(Cl)cc5)n4)cc3)=NN2c2cc(Cl)cc(Cl)c2)cc1 (stereo not given)	99.9%	102%	91.3%	88.6%	79.7%	100%	92.4%	101%	121%	99.3%	107%	85.2%	106%	97.4%	98.9%	92.4%	89.5%	98.7%	105%	122%
